Source: PubChem
The sample as a whole holds a higher share of hits than the screen did.
RMI-FANCM inh – inhibitors of human RMI core complex binding to FANCM MM2 | Fluorescence polarization, RMI core complex with F-MM2 peptide; hits give low values | FP signal (polarization) at 33 µM | 70,000 tested, 0.58% active | AID 1159607; in the data active = FP signal below about 40
Starred values were filed as active, the others as inactive.

Cc1nn(-c2ccccc2)nc1-c1nnc(-c2ccccc2)o1 was read as RMI-FANCM inh 48.
`Cc1ccc(OC(C)C(=O)Nc2ccc(S(N)(=O)=O)cc2)cc1` (stereo unspecified) gave RMI-FANCM inh 55.
Screening COCCn1c(=NC(=O)c2ccno2)sc2cccc(F)c21 returned RMI-FANCM inh 64.
For COc1cc(/C=N\n2c(C)nc3c(ncn3-c3ccccc3)c2=O)cc(OC)c1OC the results were RMI-FANCM inh 86.
For CCCN1CCCc2cc(CCNC(=O)c3c(F)cccc3F)ccc21 the results were RMI-FANCM inh 59.
CCn1nccc1C(=O)Nc1sc2c(c1-c1nc3ccccc3s1)CCC(C)C2 (stereo unspecified) was read as RMI-FANCM inh 70.
`O=C1NC(=Nc2ccccc2)SC1Cc1cccc([N+](=O)[O-])c1` (stereo unspecified) gave RMI-FANCM inh -6*.
Screening COC(=O)c1cc(C)sc1N1C(=O)C2CNC3(C(=O)Nc4ccc(Br)cc43)C2C1=O (stereo unspecified) returned RMI-FANCM inh 55.
CC(c1ccccc1)N1C(=O)/C(=C\c2cccnc2)SC1=S (stereo unspecified) was read as RMI-FANCM inh 26*.
`COc1ccc(C)cc1S(=O)(=O)NCCn1nc(-c2ccco2)ccc1=O` gave RMI-FANCM inh 61.
Screening O=C(CSc1ncnc2[nH]ncc12)Nc1nc(-c2ccco2)c(-c2ccco2)s1 returned RMI-FANCM inh -3*.
COc1cccc2cc(S(=O)(=O)c3cc(C)cc(C)c3)c(=O)oc12 was read as RMI-FANCM inh 60.
O=[N+]([O-])c1ccc(S(=O)(=O)c2ccccc2)cc1O was read as RMI-FANCM inh 62.
Screening Cc1ccc(N=C2CSC(=O)N2)cc1 returned RMI-FANCM inh 55.
Cc1occc1-c1nc2s/c(=C\c3ccc(-c4cccc(C(F)(F)F)c4)o3)c(=O)n2n1 was read as RMI-FANCM inh 16*.
`Cc1onc(-c2ccccc2Cl)c1C(=O)Nc1ccc2c(c1)OCC(C)(C)C(=O)N2` gave RMI-FANCM inh 66.
For Cc1ccc(-c2csc(/C(C#N)=C/Nc3ccc(Cl)c(C(F)(F)F)c3)n2)cc1 the results were RMI-FANCM inh 65.
For N#Cc1c(-c2cccnc2)c2c([nH]c1=O)-c1ccccc1SC2 the results were RMI-FANCM inh 33*.
Screening COc1ccc(CNC(=O)C(=O)NCC2CCN(Cc3ccco3)CC2)cc1 returned RMI-FANCM inh 70.
For O=C(OCc1nc2ccccc2s1)c1nc2ccccc2s1 the results were RMI-FANCM inh 62.
`C#CCn1c(=NC(=O)c2cccc(S(C)(=O)=O)c2)sc2cc(C)c(C)cc21` gave RMI-FANCM inh 91.
Screening Cc1ccccc1C(=O)N/N=C\c1ccc(OC(=O)c2ccccc2)cc1 returned RMI-FANCM inh 63.
Screening Brc1ccc(CSc2ccc(-c3ccncc3)nn2)cc1 returned RMI-FANCM inh 64.
`CCOc1ccc(NC(=O)Cn2cnc3c(cnn3C3CCS(=O)(=O)C3)c2=O)cc1` (stereo unspecified) gave RMI-FANCM inh 65.
Screening CCN1CCc2c(sc(NC(=O)CCS(=O)(=O)c3ccc(C)cc3)c2C(N)=O)C1 returned RMI-FANCM inh 34*.
For O=C1CC(c2ccccc2)CC(=O)N1c1ccccc1 the results were RMI-FANCM inh 56.
`CC(C)c1ccc(S(=O)(=O)Nc2ccc3c(c2)CN(C(=O)c2ccco2)CC3)cc1` gave RMI-FANCM inh 65.
Cc1ccc(-n2cc(C(=O)N3CCC(C(N)=O)CC3)nn2)cc1 was read as RMI-FANCM inh 63.
`N=c1c(-c2nc3ccccc3s2)cc2c(=O)n3ccccc3nc2n1Cc1ccco1` gave RMI-FANCM inh -55.
For CC(=O)N1CC(C)=C(C#N)C1O (stereo unspecified) the results were RMI-FANCM inh -1*.
Screening Clc1ccc2c(Nc3ccc4c(c3)OCO4)ccnc2c1 returned RMI-FANCM inh 58.
CCN1CCCc2cc(CCNC(=O)C(=O)NCCN3CCOCC3)ccc21 was read as RMI-FANCM inh 69.
Screening O=C(CSc1ccc(F)cc1)Nc1ccc2c3c(cccc13)CC2 returned RMI-FANCM inh 54.
For O=C(COc1cccc2ccccc12)N/N=C\c1ccco1 the results were RMI-FANCM inh 61.
Screening Cc1sc(N)c(C(=O)c2cccc(C(F)(F)F)c2)c1C returned RMI-FANCM inh 58.
`O=C(Nc1nnc(-c2ccc(Cl)cc2)s1)c1ccc(S(=O)(=O)N2CCCC2)cc1` gave RMI-FANCM inh 47.
For CC1=C(C)CC2C(=O)N(C(Cc3ccccc3)C(=O)O)C(=O)C2C1 (stereo unspecified) the results were RMI-FANCM inh 57.
For COc1cc(/C=N\n2cnnc2)ccc1OC(=O)c1ccncc1 the results were RMI-FANCM inh 63.
O=C(CCN1C(=O)/C(=C\c2ccco2)SC1=S)Nc1cccc(Br)c1 was read as RMI-FANCM inh 9*.
`O=C(CC1CCCCN1S(=O)(=O)c1ccc(Cl)cc1)NCc1ccc2c(c1)OCO2` (stereo unspecified) gave RMI-FANCM inh 57.
